The values that follow come from PMC7862700, “An all-to-all approach to the identification of sequence-specific readers for epigenetic DNA modifications on cytosine”.

Sequence of SPIB (Q01892 whole entry): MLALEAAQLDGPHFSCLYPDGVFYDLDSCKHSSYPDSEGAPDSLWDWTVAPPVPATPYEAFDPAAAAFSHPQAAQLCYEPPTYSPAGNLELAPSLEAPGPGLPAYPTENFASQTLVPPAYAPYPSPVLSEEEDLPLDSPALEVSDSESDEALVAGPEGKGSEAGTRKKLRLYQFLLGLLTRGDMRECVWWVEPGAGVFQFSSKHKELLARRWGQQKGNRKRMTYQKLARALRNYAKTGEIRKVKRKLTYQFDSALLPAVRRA

The first assay has as its target SPI1 (Homo sapiens, UniProt P17947 1-270). Nature of the assay: DAPPL (digital affinity profiling via proximity ligation, sequencing); 10 mM Tris-HCl pH 7.5, 50 mM NaCl, 1 mM DTT, 4% glycerol, room temperature, 30 min; GST-TFs on glutathione beads, 16-mer random dsDNA library, 0.1% formaldehyde crosslink after washing; high values mean tight binding. As to conditions: protein: recombinant; tags: N-terminal GST; dsDNA, one strand shown. The method in brief:
(§1)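 Human transcription factors carrying a GST fusion were produced in yeast, bound to glutathione beads, tagged with DNA barcodes and pooled together with a tag-only sample. Each pool was held with 200 nmole of a random double-stranded 16-mer DNA library in Tris/NaCl/DTT/glycerol buffer for 30 min at room temperature, then washed, crosslinked in 0.1% formaldehyde, proximity-ligated with BsaI/T4 ligase (1 h, 37 °C), PCR-amplified and sequenced on an Illumina NextSeq500. Binding signal is the read frequency of each hexamer for a given factor divided by its frequency in the tag-only sample.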
AAAGAG: the binding signal was 1.45 fold enrichment (6-mer frequency, TF over GST control). Still for that read-out and setting: as for AGTGGA, the figure is 1.08 fold enrichment (6-mer frequency, TF over GST control).

As to AGTGCG, the binding signal was 1.14 fold enrichment (6-mer frequency, TF over GST control). Still for that read-out and setting: in the case of AGAGGA it was 1.22 fold enrichment (6-mer frequency, TF over GST control); in that of GTGTGC, 1.01 fold enrichment (6-mer frequency, TF over GST control). On to TGAGGA, for which the binding signal was 1.07 fold enrichment (6-mer frequency, TF over GST control).

Consider AGCGGA, for which the binding signal was 1.26 fold enrichment (6-mer frequency, TF over GST control). As to TAGGGA, the binding signal is 1.05 fold enrichment (6-mer frequency, TF over GST control). GAGGAA: the binding signal was 1.64 fold enrichment (6-mer frequency, TF over GST control). As to AAGAGG, the binding signal was 1.56 fold enrichment (6-mer frequency, TF over GST control).

On to AGTGAT, for which the binding signal was 1.06 fold enrichment (6-mer frequency, TF over GST control).

As to AGTGAA, the binding signal is 1.26 fold enrichment (6-mer frequency, TF over GST control). The same measure, in the same setting: as for GGGAAG, the figure is 1.51 fold enrichment (6-mer frequency, TF over GST control); as for GGGGAA, 1.21 fold enrichment (6-mer frequency, TF over GST control).

The next assay deals with SPIB (Homo sapiens, UniProt Q01892 1-262). The assay is described as above. Particulars: protein: recombinant; tags: N-terminal GST; dsDNA, one strand shown. The method in brief:
as §1
In the case of TCGCAG, the binding signal was 1.04 fold enrichment (6-mer frequency, TF over GST control). GTGGTG: the binding signal was 1.02 fold enrichment (6-mer frequency, TF over GST control). The same measure, in the same setting: as for CGCTGA, the figure is 1.01 fold enrichment (6-mer frequency, TF over GST control); as for AGCGTA, 1.02 fold enrichment (6-mer frequency, TF over GST control).

The target in another assay is T1, ELK3 (Homo sapiens, UniProt P41970 1-407).
T1 sequence: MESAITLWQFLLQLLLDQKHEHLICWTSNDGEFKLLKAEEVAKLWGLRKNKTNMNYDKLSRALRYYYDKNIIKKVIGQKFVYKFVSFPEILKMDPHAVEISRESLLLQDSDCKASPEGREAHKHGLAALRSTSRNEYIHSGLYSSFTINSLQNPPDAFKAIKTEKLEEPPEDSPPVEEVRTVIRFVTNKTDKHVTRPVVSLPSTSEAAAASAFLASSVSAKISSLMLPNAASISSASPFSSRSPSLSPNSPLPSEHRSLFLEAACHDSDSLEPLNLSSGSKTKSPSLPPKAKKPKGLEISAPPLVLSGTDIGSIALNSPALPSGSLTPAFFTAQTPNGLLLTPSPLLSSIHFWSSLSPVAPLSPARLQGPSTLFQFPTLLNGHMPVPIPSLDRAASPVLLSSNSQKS
The description is as above. Particulars: protein: recombinant; tags: N-terminal GST; dsDNA, one strand shown. The essentials: as §1
As for CCGTAG, the binding signal was 1.02 fold enrichment (6-mer frequency, TF over GST control). Still for that read-out and setting: in the case of CGGAAT it was 1.01 fold enrichment (6-mer frequency, TF over GST control); in that of GCCACG, 1.03 fold enrichment (6-mer frequency, TF over GST control); in that of AAACGT, 1.06 fold enrichment (6-mer frequency, TF over GST control).

Regarding CGAGCG, the binding signal was 1.01 fold enrichment (6-mer frequency, TF over GST control).

The next assay addresses T2, FEV (Homo sapiens, UniProt Q99581 1-238).
T2 sequence: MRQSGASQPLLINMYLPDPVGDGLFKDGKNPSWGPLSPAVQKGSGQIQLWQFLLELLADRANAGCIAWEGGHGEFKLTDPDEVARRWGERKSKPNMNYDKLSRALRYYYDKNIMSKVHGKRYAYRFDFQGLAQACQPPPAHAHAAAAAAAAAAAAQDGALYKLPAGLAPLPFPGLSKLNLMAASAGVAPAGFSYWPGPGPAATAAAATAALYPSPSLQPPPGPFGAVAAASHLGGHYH
The assay is described as above. Particulars: protein: recombinant; tags: N-terminal GST; dsDNA, one strand shown. The essentials:
as §1
As to CGGCCG, the binding signal was 1.03 fold enrichment (6-mer frequency, TF over GST control). On the same count and under the same terms, in the case of CGGACA it was 1 fold enrichment (6-mer frequency, TF over GST control); in that of GGACCG, 1.12 fold enrichment (6-mer frequency, TF over GST control).

In a further assay the target is T3, ETV7 (Homo sapiens, UniProt Q9Y603 1-341).
T3 sequence: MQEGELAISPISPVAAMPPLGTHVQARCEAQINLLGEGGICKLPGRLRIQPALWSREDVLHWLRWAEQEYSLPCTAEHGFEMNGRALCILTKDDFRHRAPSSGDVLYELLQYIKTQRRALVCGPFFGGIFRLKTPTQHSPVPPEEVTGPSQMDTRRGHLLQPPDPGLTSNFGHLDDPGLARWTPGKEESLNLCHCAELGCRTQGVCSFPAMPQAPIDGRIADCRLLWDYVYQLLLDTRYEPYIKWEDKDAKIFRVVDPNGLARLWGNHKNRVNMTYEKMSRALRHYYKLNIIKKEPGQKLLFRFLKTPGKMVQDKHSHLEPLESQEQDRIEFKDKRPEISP
The description is as above. Particulars: protein: recombinant; tags: N-terminal GST; dsDNA, one strand shown. The method in brief: as §1
In the case of GTGGTG, the binding signal is 1 fold enrichment (6-mer frequency, TF over GST control). On the same count and under the same terms, in the case of GCCACG it was 1.03 fold enrichment (6-mer frequency, TF over GST control); in that of GCGCGG, 1.01 fold enrichment (6-mer frequency, TF over GST control). Regarding CAGCGA, the binding signal is 1.01 fold enrichment (6-mer frequency, TF over GST control). On the same count and under the same terms, in the case of AAAGTG it was 1.04 fold enrichment (6-mer frequency, TF over GST control); in that of GGGTAC, 1 fold enrichment (6-mer frequency, TF over GST control). Turning to ACGGGT, the binding signal is 1.01 fold enrichment (6-mer frequency, TF over GST control).

For the sequence CACGGT, the binding signal is 1 fold enrichment (6-mer frequency, TF over GST control).
